KCNQ2 block – KCNQ2 (rat) channel inhibition. B-score at 10 µM. CHO-K1 KCNQ2, FluxOR thallium flux, 20 min; stronger effect = lower value. O88943. 1.1% of 310,000 active;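 active means fluorescence ratio B-score at most minus 3 library SDs, with starting brightness B-score within 2 library SDs, cut at about -5.5 in these data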
KCNQ2 enhance – KCNQ2 (rat) channel potentiation | O88943 | CHO-K1 KCNQ2, FluxOR thallium flux fluorescence; stronger effect = higher value | B-score at 10 µM | 0.54% of 310,000 active | AID 2239;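 active means fluorescence ratio B-score at least 3 SD of library B-scores, with initial fluorescence B-score within 3 of them, cut at about 5.3 in these data; same plate scores as AID 2156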;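 further: B-score of peak minus minimum over baseline fluorescence ratio after K+ and Tl+ stimulus; positive B-score means potentiation of KCNQ2 with more thallium influx and brighter signal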
Kir21 confirm – confirmation of mouse Kir2.1 potassium channel inhibitors | shares compounds with KCNQ2 enhance | Kir2.1-expressing cells, FluxOR thallium flux fluorescence; stronger effect = lower value | Tl flux remaining, % of negative control (stronger effect = lower value), % at 10 µM | 41% of 2,300 active | AID 2032;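 active means Primary-screen hit whose thallium flux fell at least 3 control SD below untreated wells in both duplicates, with normal baseline fluorescence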;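 further: 0% = blank wells without stimulus and 100% = stimulated no-compound controls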
HEK293 ctr – parental HEK293 activity in Kir2.1 inhibitor counter-screen; shares compounds with KCNQ2 enhance; parental HEK293 cells, FluxOR thallium flux fluorescence; 0% = unstimulated blank wells; FluxOR signal as % of negative control (100 = no effect), % at 10 µM; 19% of 2,300 active; AID 2105;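 active means dye signal at least 3 control SD above or below untreated wells in both duplicates, raw fluorescence within 3, either direction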;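 further: percent is based on the flux ratio of peak minus minimum fluorescence over baseline F0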
CHO-K1 Tl ctr – parental CHO-K1 activity in KCNQ2 potentiator counter-screen; shares compounds with KCNQ2 enhance; parental CHO-K1 cells, FluxOR thallium flux fluorescence; zero = vehicle mean+3SD, 100% = vehicle-minus-blank window; activity increase over 3SD of controls, % at 10 µM; 43% of 1,200 active; AID 2282;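 active means signal rise of at least 3 SD above the untreated control mean, in both duplicate wells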;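 further: counter screen of KCNQ2 potentiator hits so any rise reflects channel-independent effects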
KCNQ1 sel pot – selectivity of KCNQ2 potentiators: effect on human KCNQ1; shares compounds with KCNQ2 enhance; CHO KCNQ1 stable, FluxOR thallium flux fluorescence; beyond 3SD, as % of vehicle-control signal; activation over 3SD threshold, % at 10 µM; 28% of 1,200 active;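 active means fluorescence ratio rise of at least 3 SD of vehicle wells above their mean, in both replicate wells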;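 further: 0% = vehicle mean plus 3 SD and 100% = vehicle minus unstimulated blank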
Target sequence (P51787 whole entry, looked up): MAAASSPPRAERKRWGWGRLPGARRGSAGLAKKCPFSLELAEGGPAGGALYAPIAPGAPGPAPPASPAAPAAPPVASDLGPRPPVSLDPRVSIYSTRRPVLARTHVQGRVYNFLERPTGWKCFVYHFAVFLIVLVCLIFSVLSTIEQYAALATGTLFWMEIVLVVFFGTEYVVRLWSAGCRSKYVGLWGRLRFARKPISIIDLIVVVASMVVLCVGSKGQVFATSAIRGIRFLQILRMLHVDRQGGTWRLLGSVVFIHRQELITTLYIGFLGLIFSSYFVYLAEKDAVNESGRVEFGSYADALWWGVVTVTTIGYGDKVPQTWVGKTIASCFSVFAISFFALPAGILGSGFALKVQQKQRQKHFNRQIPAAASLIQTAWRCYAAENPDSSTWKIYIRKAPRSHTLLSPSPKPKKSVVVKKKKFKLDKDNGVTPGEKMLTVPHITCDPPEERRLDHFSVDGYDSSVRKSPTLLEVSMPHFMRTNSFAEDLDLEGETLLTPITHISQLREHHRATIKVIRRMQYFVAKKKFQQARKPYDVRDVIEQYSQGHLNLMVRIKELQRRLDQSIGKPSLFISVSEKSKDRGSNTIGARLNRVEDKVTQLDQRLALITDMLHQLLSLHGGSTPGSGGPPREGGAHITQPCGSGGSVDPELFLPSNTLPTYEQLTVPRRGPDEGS
KCNQ2 pot conf – confirmation of rat KCNQ2 potassium channel potentiators. 68% of 1,200 active. shares compounds with KCNQ2 enhance. CHO-KCNQ2 cells, FluxOR thallium flux fluorescence. potentiation, less the hit threshold, % at 10 µM;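 active means fluorescence ratio rising 3 SD or more over the vehicle control mean in both replicates, plus primary screen hit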;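 further: peak minus minimum thallium fluorescence divided by baseline after K/Tl stimulus; 0% = vehicle mean plus 3 SD and 100% = vehicle minus unstimulated blank difference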
Kir2-1 sel – selectivity of KCNQ2 potentiators: effect on mouse Kir2.1; shares compounds with KCNQ2 enhance; 2% of 1,200 active; HEK293 Kir2.1, FluxOR thallium flux fluorescence; activity over 3SD threshold, % at 10 µM; AID 2345;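 active means fluorescence ratio rise of at least 3 SD above the vehicle-control mean, seen in both replicates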;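 further: 0% = vehicle mean plus 3 SD and 100% = vehicle minus no-stimulus blank window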
KCNQ2 W236L MoA – rat KCNQ2 W236L mutant potentiation by KCNQ2 potentiators. shares compounds with KCNQ2 enhance. CHO KCNQ2-W236L, automated patch clamp current. current increase over 3SD of negative controls (%), stronger effect = higher value, % at 25 µM. 10% of 940 active. AID 2558;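 active means current increase at least 3 SD of the untreated controls above them in both duplicate recordings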
An asterisk follows results filed as active. Rows were chosen to be rich in hits. Some 1.6% of all compounds tested hit in one or more screens of this group.

For C/C(=N\NC(=O)c1nnn(-c2nonc2N)c1CN1CCCCCC1)c1ccc(Br)cc1 the results were KCNQ2 block inactive.
For COc1ccc(NS(=O)(=O)c2c(C)[nH]c(=O)[nH]c2=O)c(OC)c1 the results were KCNQ2 block inactive.
Screening C=CCn1c(Cc2cccs2)nnc1SCC(=O)c1ccc(F)cc1 returned KCNQ2 block inactive.
`CC(C)c1ccc(OCC(O)CNC(C)c2ccccc2)cc1` (configuration not stated) gave KCNQ2 block inactive, KCNQ2 enhance 2.2, Kir21 confirm 28%* and HEK293 ctr inactive.
Cc1cccc(/C(N)=N/OC(=O)Cc2ccccc2)c1 was read as KCNQ2 block inactive and KCNQ2 enhance 3.
CCOc1cc(C(c2c(C)[nH][nH]c2=O)c2c(C)[nH][nH]c2=O)ccc1OCc1ccc([N+](=O)[O-])cc1 was read as KCNQ2 block inactive, Kir21 confirm inactive and HEK293 ctr inactive.
O=[N+]([O-])c1ccc(N2CCN(C(=S)Nc3ccccc3)CC2)cc1 was read as KCNQ2 block inactive and KCNQ2 enhance 0.01.
`c1nc2nc3c(c(N4CCOCC4)n2n1)CCCC3` gave KCNQ2 block inactive, KCNQ2 enhance 17*, Kir21 confirm inactive and HEK293 ctr inactive.
CCCC/C=C/C(NC(=O)CCc1ccccc1)c1ccccc1 (configuration not stated) was read as KCNQ2 block inactive.
`COc1ccc(-c2nn(-c3ccccc3)cc2C(=O)NC(=S)NNC(=O)c2ccncc2)cc1` gave KCNQ2 block inactive.
For CCOc1ccc(NC(=O)NNC(=O)c2cc3ccccc3cc2O)cc1 the results were KCNQ2 block inactive.
Screening O=C(Nc1ccc(Cl)cc1)C(Cl)C(=O)c1ccccc1 (configuration not stated) returned KCNQ2 block inactive, KCNQ2 enhance 0.25, Kir21 confirm 70%* and HEK293 ctr inactive.
COc1ccc(C(=O)NN/C(C)=C/C(=O)c2ccccc2)cc1 was read as KCNQ2 block inactive and KCNQ2 enhance 0.97.
Screening O=C(COC(=O)c1cccc(Br)c1)NCCNC(=O)COC(=O)c1cccc(Br)c1 returned KCNQ2 block inactive.
Screening Cc1cc(NC(=O)CSCC(=O)OC(C)C(=O)N(C)Cc2ccccc2)no1 (configuration not stated) returned KCNQ2 block inactive and KCNQ2 enhance 1.3.
For CCOc1ccccc1Oc1cn[nH]c1-c1ccc(O)cc1O the results were KCNQ2 block inactive and KCNQ2 enhance 0.8.
Screening CCn1c(=O)c(C(=O)Nc2ccccc2S(N)(=O)=O)c(O)c2ccccc21 returned KCNQ2 block inactive, KCNQ2 enhance 8*, Kir21 confirm inactive, HEK293 ctr inactive, CHO-K1 Tl ctr 53*, KCNQ1 sel pot -11, KCNQ2 pot conf 11*, Kir2-1 sel -41 and KCNQ2 W236L MoA inactive.
Screening O=C1c2ccccc2C(=O)C12OC(c1ccccc1)C1(C(=O)c3ccccc3C1=O)C2c1cccc([N+](=O)[O-])c1 (configuration not stated) returned KCNQ2 block inactive.
For Cc1cccc(NC(=O)C2CC3CCC2C3)c1C (configuration not stated) the results were KCNQ2 block inactive, KCNQ2 enhance 6.9*, Kir21 confirm inactive, HEK293 ctr inactive, CHO-K1 Tl ctr -23, KCNQ1 sel pot -14, KCNQ2 pot conf 14*, Kir2-1 sel -29 and KCNQ2 W236L MoA inactive.
COc1cc(-c2cc(C(=O)Nc3ccc(N4CCOCC4)cc3)c3ccccc3n2)cc(OC)c1OC was read as KCNQ2 block inactive.
Screening CC(C)(C)c1ccc(OCC(O)CS(=O)(=O)c2ccccn2)cc1 (configuration not stated) returned KCNQ2 block inactive and KCNQ2 enhance 1.1.
O=C(NC(=S)Nc1ccccc1N1CCCC1)c1ccco1 was read as KCNQ2 block inactive, KCNQ2 enhance 7.5*, Kir21 confirm inactive, HEK293 ctr 182%*, CHO-K1 Tl ctr 69*, KCNQ1 sel pot -30, KCNQ2 pot conf -8, Kir2-1 sel -42 and KCNQ2 W236L MoA inactive.
Screening CCC(c1nnnn1C(C)(C)C)N1CCN(C(=O)c2ccco2)CC1 (configuration not stated) returned KCNQ2 block inactive and KCNQ2 enhance 0.37.
Cc1ccc(S(=O)(=O)Nc2cc(Cl)c(O)cc2C)cc1 was read as KCNQ2 block inactive.
For CN1CCN(/C=C(\C#N)S(=O)(=O)c2ccc(Cl)cc2)CC1 the results were KCNQ2 block inactive.
For O=C1NC(c2ccccc2)=C(c2nc3ccccc3s2)C(c2ccc(O)cc2)N1 (configuration not stated) the results were KCNQ2 block inactive, KCNQ2 enhance 15*, Kir21 confirm inactive, HEK293 ctr inactive, CHO-K1 Tl ctr -20, KCNQ1 sel pot -1, KCNQ2 pot conf 11*, Kir2-1 sel -33 and KCNQ2 W236L MoA inactive.
For CCCCCCCn1c2c(c(=N)c3c1CCC3)CCCC2 the results were KCNQ2 block inactive, KCNQ2 enhance 1.9, Kir21 confirm 28%* and HEK293 ctr inactive.
Screening O=C(O)c1cc(-c2ccc(-c3c(-c4ccc5c(c4)OCO5)noc3-c3ccsc3)cc2)nc2ccccc12 returned KCNQ2 block inactive.
For CC(C)(c1ccccc1)c1ccc(OCCCN2CCNCC2)cc1 the results were KCNQ2 block inactive, KCNQ2 enhance 2, Kir21 confirm 50%* and HEK293 ctr inactive.

Screening data (PubChem BioAssay)
